This is a sample that favours compounds with a hit; in the whole collection about 7.7% have one here.
Giardia FBPA inh – Giardia lamblia aldolase inhibition. A8B2U2. purified Giardia FBPA. Potency, µM (doses to about 59.6 µM), for inactives: top-dose activity, negative = inhibition, usual class: inhibitors. 0.71% of 290,000 active. AID 2451; also: potency is read from the fitted curve at half-maximal effect; nearly all actives have a fitted effect of over 55% in size
Target sequence (A8B2U2 whole entry, looked up): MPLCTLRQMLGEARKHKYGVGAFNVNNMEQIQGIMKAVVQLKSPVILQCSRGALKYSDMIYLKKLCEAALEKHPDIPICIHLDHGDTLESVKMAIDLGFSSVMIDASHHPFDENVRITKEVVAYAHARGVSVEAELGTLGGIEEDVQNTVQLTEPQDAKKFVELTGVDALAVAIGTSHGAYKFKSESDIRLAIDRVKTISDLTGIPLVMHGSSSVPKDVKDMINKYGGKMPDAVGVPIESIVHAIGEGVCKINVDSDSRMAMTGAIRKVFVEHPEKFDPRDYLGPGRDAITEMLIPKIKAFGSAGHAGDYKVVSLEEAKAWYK
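40 nM FBPA preincubated 10 min at RT with compound (up to 57.5 uM final), then substrate plus GAPDH/TPI/NAD/arsenate coupling and diaphorase/resazurin added. Fluorescence read after 20 min at RT, 525/598 nm.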
Sm TGR block – S. mansoni TGR enzyme inhibition; Potency, µM (doses to about 114 µM), without a hit: at the highest dose activity change, negative = inhibition, usual class: inhibitors; Q962Y6; purified TGR, DTNB reduction, TNB absorbance 405 nm; AID 485364; 3% of 360,000 active; also: potency is read from the fitted curve at half-maximal effect; nearly all actives have a fitted effect of over 60% in size
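Kinetic colorimetric format: TGR-catalysed, NADPH-driven DTNB reduction monitored via TNB absorbance. Enzyme dispensed at 20 nM; compound exposure 15 min at room temperature before reaction start.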
RE007 growth inh – less growth of the S. pombe RE007 Vpr strain. S. pombe RE007 Vpr strain, BacTiter-Glo ATP luminescence, 24 h. Potency, µM (series often up to 92.2 µM), for the others: at the highest dose activity change, negative = less growth, most hits filed as inhibitors. 0.21% of 360,000 active; active = well fitted falling curve with a large enough effect; inconclusive = small, poorly fitted or top-dose-only effect; inactive = no such curve, though single readings can be large or run the other way; also: potency is read from the fitted curve at half-maximal effect; nearly all actives have a fitted effect of over 50% in size
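Fission yeast strain RE007, carrying one chromosomally integrated HIV-1 vpr copy, was seeded at OD 0.01 in PMG+AL medium with 23 nL pinned compound. After 24 h at 30 °C and 99% humidity, viability was read by BacTiter-Glo luminescence.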
TbPYK inhibitor – inhibitors of Trypanosoma brucei pyruvate kinase. Q57TT1. TbPYK enzyme, Kinase-Glo Plus ATP luminescence, 45 min. Potency, µM (titrated, usually from 76.8 µM), for the others: at the top dose activity, negative = inhibition, hits mostly inhibitors. 0.12% of 410,000 active. AID 624173; also: potency is read from the fitted curve at half-maximal effect; nearly all actives have a fitted effect of over 50% in size
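Glycolytic pyruvate kinase of T. brucei was incubated with substrate, test compound and 130 uM ADP for 45 minutes at room temperature. Luminescent Kinase-Glo Plus signal was measured after 10 minutes.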
FMDV inh – foot and mouth disease virus antiviral activity; 1.2% of 410,000 active; FMDV antiviral cell-based qHTS; Potency, µM (highest dose often 57.9 µM), for inactives: at the top dose activity change, negative = inhibition, actives largely listed as inhibitors; calls by dose curve; tested in HEK293T cells; also: read-out not given here; potency is read from the fitted curve at half-maximal effect; nearly all actives have a fitted effect of over 45% in size
HCMV antiviral – inhibitors of human cytomegalovirus. HFF cells, HCMV-luciferase reporter, 72 h; active compounds read low. activity change, negative = inhibition, % at 57.5 µM. 4.5% of 410,000 active. AID 1259415; in the data active = activity change below about -60%; inconclusive = no clear call, values can overlap the other calls; inactive = above about -39%
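Human foreskin fibroblasts infected with luciferase-reporter HCMV at MOI 1 PFU/cell, compounds at two doses. Luciferase measured 72 h post infection; normalized to buffer-only basal and Salinomycin (10uM) controls.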
Active calls of the source: *; ? = inconclusive; / = no result given; + = active, no number; [ ] = another dose, or the depositor's remark. Unless noted, calls follow the shape of the dose curve; as a rule, active = well fitted curve in the direction sought with a large enough effect; inconclusive = small, poorly fitted or top-dose-only effect, or another doubt; inactive = no such curve, though single readings can be large; an effect the other way counts as inactive or inconclusive. % is scaled to controls: 0 for no effect and ±100 for the full control effect.

SMILES	Giardia FBPA inh	Sm TGR block	RE007 growth inh	TbPYK inhibitor	FMDV inh	HCMV antiviral
COc1ccc(NC(=O)C2CCN(S(=O)(=O)c3ccc4c(c3)CCCC(=O)N4)CC2)cc1Cl	/	3%	/	1%	-29%	2
COc1ccc2c(c1)CCc1cnc(-n3ncc(C(=O)NCCCN4CCOCC4)c3C)nc1-2	/	/	/	/	-4%	/
O=C(CCN1CCCC1)Nc1ccc(Br)cc1	-14%	-10%	-14%	-6%	-6%	-6
Cc1cccc(N2C(=O)/C(=C/c3ccc(CN(CCC#N)S(C)(=O)=O)o3)C(=O)NC2=S)c1	?	8.9µM*	-21%	?	-24%	8
COc1ccccc1N1CCN(Cc2cc3c(cc2O)OCO3)CC1	/	1.8µM*	-18%	-2%	-15%	-15
NC(N)=NS(=O)(=O)c1ccc(NC(=S)NC(=O)c2ccccc2)cc1	?	16µM*	-4%	-9%	15%	0
COc1ccc(/C(C)=N/NC(=O)c2cccc(S(=O)(=O)N3CCCC3)c2)c(O)c1	/	-2%	1%	-3%	-26%	-90*
COc1ccc(C)cc1NC(=O)CC(=O)Nc1ccc2nc3n(c(=O)c2c1)CCCCC3	/	-1%	/	3%	-27%	-31
Cc1ccc(N2C(=O)NC(=O)/C(=C\c3cc(C)n(-c4cc(C(=O)O)cc(C(=O)O)c4)c3C)C2=O)cc1	-9%	7.9µM*	26%	-3%	45%	34
Cc1ccc(-c2cn(CCC(=O)O)c(=O)cn2)cc1	/	/	/	/	/	-9
Cc1nc2cc(OC(=O)N(C)Cc3cccc(-c4ccncc4)c3)ccc2s1	/	/	3%	1%	28µM*	/
COc1cccc(NC(=O)Cn2c(CCC(=O)O)ccc2-c2cccs2)c1	22%	-20%	6%	0%	-5%	-5
O=C(/C=C/c1ccc([N+](=O)[O-])s1)N1CCN(c2ccccc2)CC1	3%	-15%	-18%	-5%	-24%	-70*
CN(C)c1nc(-c2ccccn2)nnc1-c1ccccc1	?	-1%	?	0%	-2%	-103*
Cc1cc(C)cc(C(=O)n2nc(C)c(S(=O)(=O)N3CCOCC3)c2C)c1	/	?	/	-2%	12%	9
CC(C)(C)c1cc(C(C)(C)C)c2oc(=O)c(-c3nc4ccc(C(=O)O)cc4[nH]3)cc2c1	/	3%	/	5%	-21%	17
Cc1ccc(CN2COc3c(Cl)cc4c(-c5ccccc5)cc(=O)oc4c3C2)cc1	/	7%	/	3%	-17%	-1
CCOC(=O)C1CCCN(Cc2nc(N)nc(Nc3ccc(OC)cc3)n2)C1 (stereo not given)	-7%	-22%	-24%	-5%	?	-34
Cc1ccc(C(=O)N(Cc2cc3cc4c(cc3nc2N2CCOCC2)CCC4)CC2CCCO2)s1 (stereo not given)	/	/	/	/	14%	/
CC(C)Oc1ccc(CN2CCC2(C)C(=O)Nc2cccc3cccnc23)cc1 (stereo not given)	/	/	7%	3%	-25%	-78*
O=C(NCc1ccccc1F)C1CCN(c2nnc(-n3cccc3)s2)CC1	/	1%	/	-2%	15%	13
CC1=[N+](C)c2c(ccc3cccnc23)C1(C)C	2µM*	20%	?	-1%	?	-108*
O=C(Cn1ncc2c([nH]c3ccccc32)c1=O)NCc1cccc(Cl)c1	/	-10%	/	4%	7%	4
COc1ccc2c(c1)C(NC(C)=O)CCc1cc(OC)c(OC)c(OC)c1-2 (stereo not given)	/	/	15%	-4%	-17%	-67*
COc1ccc(CNC(=O)c2cccc3c(-c4cccc(C(N)=O)c4)coc23)cc1OC	/	/	4%	4%	7.9µM*	-94*
SMILES	Giardia FBPA inh	Sm TGR block	RE007 growth inh	TbPYK inhibitor	FMDV inh	HCMV antiviral
COc1cccc(N2CCN(C(=O)c3ccc(CSc4nc5ccncc5[nH]4)cc3)CC2)c1	-29%	-14%	-8%	26%	-19%	-87*
COc1cc([N+](=O)[O-])ccc1-c1ccc(/C=N/NC(=O)c2ccccc2O)o1	-6%	-33%	/	/	/	-8
O=C(O)CSC1CC(=O)N(c2ccc(Br)cc2)C1=O (stereo not given)	7%	45µM*	?	-19%	-3%	15
COc1ccc(Nc2cc(C(=O)NCCCN3CCN(c4ccc(OC)cc4)CC3)c3ccccc3n2)cc1	/	2%	/	1%	40µM*	-75*
COC(=O)[C@@]1(Cc2ccccc2)[C@@H]2C(=CC(=O)[C@H]2CC(=O)C(=O)N(C)C)CN1C(=O)c1ccccc1	-9%	?	-22%	8%	14µM*	/
COc1ccc(NC(=O)N(C)C[C@@H]2OCCCC[C@@H](C)Oc3ccc(NS(C)(=O)=O)cc3C(=O)N([C@H](C)CO)C[C@@H]2C)cc1	/	/	/	/	/	-23
CCN(c1ccccc1)S(=O)(=O)c1ccc(C(=O)Nc2cccc(NC(C)=O)c2)cc1	/	/	19%	1%	?	-7
CCN(CC)Cc1c(O)ccc2c([N+](=O)[O-])c(C)n(-c3ccc(OC)cc3)c12	-1%	-16%	31%	-6%	-21%	-96*
CCOc1ccccc1CNC(=O)c1cc2occc2n1C	-17%	?	-13%	0%	1%	-31
Cc1cc(N2CCCC2=O)cc(C)c1S(=O)(=O)NCCOc1ccc(C(C)(C)C)cc1	-3%	-1%	12%	1%	?	-91*
C[C@@H]1CN(Cc2ccc3c(c2)CN(Cc2cccn2-c2cccnc2)CCO3)C[C@H](C)O1	/	/	/	/	-4%	/
COc1ccc(C(C)NCCC(c2ccc(OC(C)C)cc2)c2ccccc2OC)cc1 (stereo not given)	10%	7%	1%	-6%	-24%	-97*
Cc1ccc(C)c(NC(=O)c2cccc(Oc3ccc([N+](=O)[O-])cc3Cl)c2)c1	-1%	-5%	-8%	3%	-18%	?
CN(C)CCNC(=O)c1cc2c(s1)-c1ccc(Cl)cc1SC2	3%	15%	/	3%	?	-100*
COc1ccc(S(=O)(=O)Cc2ccc(C(=O)N3CCN(c4ccccn4)CC3)o2)cc1	0%	0%	-8%	-5%	?	/
CCOc1ccccc1NC(=S)Nc1ccc(S(N)(=O)=O)cc1	-7%	14µM*	9%	2%	-2%	-24
Cn1cc(/C=N/NC(=O)COc2ccccc2[N+](=O)[O-])c2ccccc21	-7%	-17%	-5%	0%	-13%	-64*
COc1cc(-c2coc3c(C(=O)NCc4ccc(OC)c(OC)c4)cccc23)ccc1O	/	/	-15%	-18%	18µM*	-73*
CCOC(=O)C1CCCN(Cc2c(F)cccc2Cl)C1 (stereo not given)	?	3%	-4%	-16%	-8%	-75*
O=C(CNc1cccc(S(=O)(=O)N2CCOCC2)c1)Nc1ccc(C(F)(F)F)cc1	/	7%	-4%	0%	32µM*	-11
NC(=O)CSc1nc2cc3c(cc2c(=O)n1CCCCCC(=O)NCc1ccc2c(c1)OCO2)OCO3	/	1%	/	-4%	-14%	64
COc1ccc(-c2csc(N3CCN(c4cc(C)nc5ccccc45)CC3)n2)cc1OC	-9%	/	0%	-27%	0%	-112*
